Our source for the outcome, potentiation and inhibition values is PubChem BioAssay.

For part of these data: Entries with a potency or affinity are not part of this list. Activity calls are given as the source filed them.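 How the source made its calls, unless noted: active means primary screen activator hit with a dose response curve and TRPC4 channel activation at any tested dose; inactive means no activation, no dose response, or not a primary hit.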

In assay [1] the test system is TRPC4 beta (transient receptor potential cation channel C4), mouse. The assay can be described thus: activators of mouse TRPC4 channel, confirmation, cell-based, Fluo4 calcium, HEK293 TRPC4beta/mu-opioid, duplicates, 10 µM (AID 2426;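 active means fluorescence ratio normalized to control raised more than 50% in primary screen plus both repeat runs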). The conditions noted are these: Fluo4 calcium fluorescence, at 10 µM; hits give high values.
Assay [2] has as its system transient receptor potential cation channel C4 beta (TRPC4), mouse. Kind of assay: activators of mouse TRPC4 channel, confirmation, cell-based, second round, Fluo4, HEK293 TRPC4beta/mu-opioid, 1 µM (AID 2461;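 active means primary screen active and over 50% activation in each of two duplicate runs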). The conditions noted are these: Fluo4 calcium fluorescence, at 1 µM; hits give high values.
Assay [3] has as its system TRPC4 (transient receptor potential cation channel C4 beta), mouse. Kind of assay: positive allosteric modulators of mouse TRPC4, confirmation, cell-based, second round, Fluo-4, HEK293 TRPC4beta/mu-opioid, 1 µM (AID 2554;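 active means primary screen hit whose fluorescence ratio, in both repeats, exceeds the weak agonist control mean by 3 SD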). The conditions noted are these: DAMGO EC20, Fluo-4 calcium flux, at 1 µM; hits give high values. For orientation: Calcium flux is commonly read through the fluorescence of an indicator in the cells.

In assay [4] the test system is TRPC4 beta (transient receptor potential cation channel C4), mouse. Kind of assay: positive allosteric modulators of mouse TRPC4, confirmation, cell-based, Fluo-4, HEK293 TRPC4beta/mu-opioid (AID 2555;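 active means primary screen hit whose calcium fluorescence ratio, in both repeats, exceeds the weak agonist control mean by 3 SD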). The conditions noted are these: DAMGO EC20, Fluo-4 calcium flux, at 10 µM; hits give high values.
The target of assay [5] is Short transient receptor potential channel 4 (Mus musculus) (UniProt Q9QUQ5). Kind of assay: inhibitors of mouse TRPC4 channel, confirmation, cell-based, Fluo4, HEK293 TRPC4beta/mu-opioid (AID 2636;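 active means calcium signal cut by more than 3 SD below the full-agonist control yet still positive, in both repeats and the earlier primary screen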). The conditions noted are these: DAMGO, Fluo4 calcium flux, at 10 µM; hits give high values.
Chain of Short transient receptor potential channel 4 (Mus musculus) (Q9QUQ5 whole entry, looked up): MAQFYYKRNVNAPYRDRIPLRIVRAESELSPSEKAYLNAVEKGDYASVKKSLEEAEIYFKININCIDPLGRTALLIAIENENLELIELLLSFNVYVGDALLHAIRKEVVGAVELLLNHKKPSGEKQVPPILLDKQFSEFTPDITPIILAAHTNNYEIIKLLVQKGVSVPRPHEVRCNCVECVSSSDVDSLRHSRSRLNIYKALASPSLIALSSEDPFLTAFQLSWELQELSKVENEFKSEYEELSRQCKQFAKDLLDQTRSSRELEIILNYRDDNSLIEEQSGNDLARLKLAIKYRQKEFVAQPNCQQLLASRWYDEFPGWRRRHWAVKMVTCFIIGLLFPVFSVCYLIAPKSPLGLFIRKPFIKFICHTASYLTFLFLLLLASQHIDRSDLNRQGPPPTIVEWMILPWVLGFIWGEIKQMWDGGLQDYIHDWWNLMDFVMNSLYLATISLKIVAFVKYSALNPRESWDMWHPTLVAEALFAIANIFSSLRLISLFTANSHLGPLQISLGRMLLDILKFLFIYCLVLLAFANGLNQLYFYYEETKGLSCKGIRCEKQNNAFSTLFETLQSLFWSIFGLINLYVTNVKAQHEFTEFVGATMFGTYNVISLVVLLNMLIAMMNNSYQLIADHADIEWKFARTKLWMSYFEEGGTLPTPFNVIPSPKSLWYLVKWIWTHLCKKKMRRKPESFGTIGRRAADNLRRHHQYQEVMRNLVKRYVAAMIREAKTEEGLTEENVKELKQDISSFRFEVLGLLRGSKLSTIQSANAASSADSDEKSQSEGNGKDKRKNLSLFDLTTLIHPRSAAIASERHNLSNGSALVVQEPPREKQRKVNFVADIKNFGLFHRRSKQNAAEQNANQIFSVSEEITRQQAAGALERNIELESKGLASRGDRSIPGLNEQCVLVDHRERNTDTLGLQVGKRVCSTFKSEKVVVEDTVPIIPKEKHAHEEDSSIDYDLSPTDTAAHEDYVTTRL
Assay [6] has the same target. The assay can be described thus: inhibitors of mouse TRPC4 channel, confirmation, cell-based, second round, Fluo4, HEK293 TRPC4beta/mu-opioid, 1 µM (AID 2637;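 active means calcium signal ratio cut to more than 3 SD under the fully stimulated control mean yet still positive, in both repeats and the primary screen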). The conditions noted are these: Fluo4 calcium flux, DAMGO, at 1 µM; hits give high values.
For assay [7] the target is unchanged. Kind of assay: mouse TRPC4 channel activators, dose response, cell-based, HEK293 TRPC4/mu-opioid, Fluo-4 calcium (AID 434937).
Assay [8] shares this target. Kind of assay: TRPC4 positive allosteric modulators, dose response, cell-based, HEK293 TRPC4/mu-opioid, Fluo-4 calcium, EC20 DAMGO (AID 434941;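 active means earlier screen potentiator hit that boosts the TRPC4 ion channel at some dose, with a dose response; inactive means no potentiation, no dose response, or not a prior hit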;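 further: calcium entry triggered by an EC20 dose of DAMGO at the co-expressed mu-opioid receptor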).
Assay [9] shares this target. The assay can be described thus: mouse TRPC4 channel inhibitors, dose response, cell-based, HEK293 TRPC4/mu-opioid, Fluo-4 calcium (AID 434942;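 active means primary screen inhibitor hit that blocks the TRPC4 channel at some tested dose, yielding a dose curve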).
The target in assay [10] is Short transient receptor potential channel 6 (Mus musculus) (UniProt Q61143). Kind of assay: inhibition of mouse TRPC6 channel, confirmation, selectivity assay for TRPC4 inhibitor project, cell-based, HEK293, membrane potential dye, duplicate (AID 434948;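 active means active in primary screen and both duplicates, each dropping signal beyond three positive-control SD with fluorescence still positive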). The conditions noted are these: HEK293 TRPC6, membrane potential dye fluorescence, at 10 µM, stimulated with maximal-effect acetylcholine; hits give high values.
Chain of Short transient receptor potential channel 6 (Mus musculus) (Q61143 whole entry, looked up): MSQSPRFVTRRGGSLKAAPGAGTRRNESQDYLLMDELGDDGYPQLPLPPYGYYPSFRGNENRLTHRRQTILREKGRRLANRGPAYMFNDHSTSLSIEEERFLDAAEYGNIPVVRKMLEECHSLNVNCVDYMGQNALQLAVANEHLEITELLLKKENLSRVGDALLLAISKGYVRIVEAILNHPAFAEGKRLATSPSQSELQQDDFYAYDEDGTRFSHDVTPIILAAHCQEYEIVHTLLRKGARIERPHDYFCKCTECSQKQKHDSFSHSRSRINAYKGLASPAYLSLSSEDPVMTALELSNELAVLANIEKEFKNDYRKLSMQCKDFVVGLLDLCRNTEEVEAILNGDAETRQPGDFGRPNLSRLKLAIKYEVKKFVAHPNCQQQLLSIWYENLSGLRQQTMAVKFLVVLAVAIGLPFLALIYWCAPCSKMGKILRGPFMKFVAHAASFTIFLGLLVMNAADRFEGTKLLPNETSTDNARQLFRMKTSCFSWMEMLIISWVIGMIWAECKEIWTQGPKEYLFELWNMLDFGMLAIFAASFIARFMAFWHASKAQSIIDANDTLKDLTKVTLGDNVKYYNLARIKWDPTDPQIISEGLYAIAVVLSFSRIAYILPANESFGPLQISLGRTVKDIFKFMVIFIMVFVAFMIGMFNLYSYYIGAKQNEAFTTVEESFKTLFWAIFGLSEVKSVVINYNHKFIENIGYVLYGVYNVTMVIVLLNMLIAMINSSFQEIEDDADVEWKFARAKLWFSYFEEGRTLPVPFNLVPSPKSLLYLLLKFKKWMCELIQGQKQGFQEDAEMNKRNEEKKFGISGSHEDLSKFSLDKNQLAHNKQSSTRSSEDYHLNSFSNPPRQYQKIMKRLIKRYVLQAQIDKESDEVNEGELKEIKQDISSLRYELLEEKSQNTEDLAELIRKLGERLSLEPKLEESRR

Assay [11] has the same target. The assay can be described thus: activation of mouse TRPC6 channel, confirmation, selectivity assay for TRPC4 activator project, cell-based, HEK293, membrane potential dye, duplicate (AID 434950;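 active means membrane potential signal rise above negative control mean plus 3 SD in both duplicates, also active in the earlier TRPC4 screen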). The conditions noted are these: HEK293 TRPC6, membrane potential fluorescence, at 10 µM; hits give high values.
Assay [12] shares this target. Kind of assay: TRPC6 potentiation by TRPC4 potentiator hits, confirmation, selectivity assay for TRPC4 potentiator project, HEK293 cells, membrane potential dye, duplicate (AID 434952;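 active means compound raising the membrane signal above positive-control mean plus 3 SD in both repeats, and a primary screen hit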). The conditions noted are these: HEK293 TRPC6, membrane potential dye fluorescence, at 10 µM, maximal acetylcholine added after compound; hits give high values.
In assay [13] the target is Short transient receptor potential channel 4 (Mus musculus) (UniProt Q9QUQ5). The assay can be described thus: calcium flux activators in TRPC4/5HT1a cells, counter-screen for TRPC4 activator project, cell-based, second counter screen, HEK293 TRPC4/5HT1a, Fluo-4 (AID 434977;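 active means calcium signal rise above buffer-control mean plus 5 SD in both duplicates, and also a hit in the primary screen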). The conditions noted are these: Fluo-4 calcium flux, at 10 µM; hits give high values.
A short description of assay [14]: calcium flux inhibitors in TRPC4/5HT1a cells, confirmation, counter-screen for TRPC4 inhibitor project, cell-based, second counter screen, HEK293 TRPC4/5HT1a, Fluo-4 (AID 434978;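 active means primary screen active whose calcium signal fell more than 3 SD beyond the full-serotonin control mean in both duplicate plates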;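 on outcome: serotonin given first at submaximal then at maximal dose after compound preincubation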). The conditions noted are these: Fluo-4 calcium flux, at 10 µM, serotonin added to trigger calcium flux; hits give high values.
The test system of assay [15] is TRPC4 (mouse), co-expressed with 5HT1a in HEK293. Kind of assay: calcium flux potentiators in TRPC4/5HT1a cells, confirmation, counter-screen for TRPC4 potentiator project, cell-based, second counter screen, HEK293 TRPC4/5HT1a, Fluo-4 (AID 434979;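 active means signal rise over 3 SD above mean of control wells given weak agonist, in both repeats and first screen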). The conditions noted are these: Fluo-4 calcium flux, at 10 µM, serotonin added at its EC20 dose; hits give high values.
The nature of assay [16]: calcium flux activation in mu-opioid HEK293 cells, confirmation, counter-screen for TRPC4 activator project, cell-based, HEK293 mu-opioid receptor line (AID 449723;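 active means hit in primary screen, with calcium signal over 5 SD above buffer well mean in both duplicates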;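 further: counter screen cells carry the mu-opioid receptor alone and lack TRPC4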). The conditions noted are these: Fluo-4 calcium fluorescence, at 10 µM; hits give high values.
Assay [17] in a line: calcium flux enhancement in mu-opioid HEK293 cells, confirmation, counter-screen for TRPC4 allosteric potentiator project, cell-based, HEK293 mu-opioid receptor line (AID 449724;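 active means calcium signal rise more than 3 SD above the low-dose agonist control mean, in both duplicate plates and the primary screen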;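 further: HEK293 cells carrying mu-opioid receptor only with no TRPC4 channel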). The conditions noted are these: Fluo-4 calcium flux, at 10 µM, compound added before EC20 DAMGO stimulus; hits give high values.

For `C#CC[N+]1(CC#Cc2cccc3ccccc23)CCOCC1`, the outcome in [1], in assay [2], in assay [3], in [5], in assay [6] and in assay [7] was inactive. Also, the outcome in assay [8], in assay [9], in assay [10], in assay [11], in assay [12] and in [13] was inactive. Also, the result in assay [14], in assay [16] and in assay [17] was inactive. Also, the potentiation was 22% (active) in assay [4] and 26.3% (active) in assay [15].

As for `CCOC(=O)c1c(NC(NC(C)=O)C(Cl)(Cl)Cl)sc2c1CCCC2` (stereo not drawn), the result in [1], in [2], in [3], in assay [4], in [5] and in assay [6] was inactive. Besides, the result in assay [7], in assay [8], in [9], in assay [10], in [11] and in assay [12] was inactive. In addition, the outcome in [13], in [14], in [16] and in assay [17] was inactive. For the same molecule, the potentiation in [15] is 7.17% (active).

Broadly, the inhibition is the drop in the measured response relative to a control, in per cent. Regarding `Cc1sc(NC(=O)C2CCCCC2C(=O)O)c(C(N)=O)c1-c1ccc(C(C)(C)C)cc1` (stereo not drawn), the outcome in assay [1], in [2], in assay [3], in assay [4], in assay [6] and in assay [7] was inactive. Besides, the outcome in [8], in assay [9], in [10], in assay [11], in [12] and in assay [13] was inactive. Moreover, the result in assay [15], in assay [16] and in assay [17] was inactive. For the same molecule, the results for the inhibition in assay [5] and in assay [14] were 95% (active) and 18.7% (active), respectively.

Take `COc1ccc(-c2cc(C(=O)N3CC(C)CC(C)C3)c3ccccc3n2)cc1` (stereo not drawn): the outcome in [1], in assay [2], in assay [3], in [4], in [5] and in [6] was inactive. In addition, the result in assay [7], in assay [8], in assay [9], in assay [10], in assay [11] and in assay [12] was inactive. In addition, the outcome in [13], in [14], in assay [15], in assay [16] and in assay [17] was inactive.

Consider `COc1cccc(C(=O)Oc2ccc(/C=N/Nc3ccc(C(=O)O)cc3)cc2OC)c1`, for which the result in assay [1], in assay [2], in assay [3], in assay [4], in [5] and in [6] was inactive. Moreover, the outcome in [7], in assay [8], in [9], in assay [10], in assay [11] and in assay [12] was inactive. Moreover, the result in [13], in [14], in [15], in assay [16] and in [17] was inactive.

For `CN(C)c1ccc(C(=S)N2CCN(c3ccc([N+](=O)[O-])cc3)CC2)cc1`, the result in [1], in assay [2], in assay [3], in assay [4], in assay [5] and in [6] was inactive. Also, the result in assay [7], in [8], in assay [9], in assay [10], in [11] and in assay [12] was inactive. Besides, the outcome in assay [13], in assay [14], in [16] and in assay [17] was inactive. In [15], the potentiation was 8.7% (active).

As to `Cc1cc(C)nc(Nc2nc(=O)c3ccccc3s2)n1`, the result in [1], in assay [2], in assay [5], in assay [6], in assay [7] and in assay [8] was inactive. Besides, the outcome in assay [9], in assay [10], in assay [11], in assay [12], in assay [13] and in [14] was inactive. The outcome in assay [16] and in assay [17] was inactive. Besides, the potentiation in [3] was 10% (active); in [4], 82% (active); in [15] it was 81.3% (active).

`COC(=O)[C@@]12CCCN1[C@H](c1ccc(-c3ccc(OC)cc3)cc1)[C@@H]1C(=O)N(C)C(=O)[C@@H]12`: the outcome in [1], in [2], in assay [3], in assay [5], in assay [6] and in assay [7] was inactive. Further, the outcome in assay [8], in assay [9], in [10], in assay [11], in assay [12] and in assay [13] was inactive. The result in assay [14], in [16] and in assay [17] was inactive. Also, the potentiation in assay [4] is 32% (active); in [15], 111% (active).

With `O=C(Nc1nnc2n1CCS2)c1ccc(Br)o1`, the outcome in assay [1], in [2], in assay [3], in [5], in assay [6] and in assay [7] was inactive. The outcome in assay [8], in assay [9], in [10], in [11], in assay [12] and in assay [13] was inactive. For the same molecule, the result in assay [14], in [16] and in assay [17] was inactive. Also, the potentiation was 80% (active) in assay [4] and 56.3% (active) in assay [15].
